Screening data deposited in PubChem BioAssay by Buhrlage Lab, Dana-Farber Cancer Institute and Novartis Institutes for BioMedical Research (Cambridge, Mass).
USP10 block = blocks human USP10 ubiquitin-rhodamine cleavage; Q14694; purified USP10, Ub-rhodamine fluorescence, 60 min; inhibition, % at 20 µM; 47,000 tested, 1.1% active
USP28 block = inhibitors of human USP28 deubiquitinase | Q96RU2 | purified USP28, Ub-rhodamine cleavage fluorescence, 30 min | inhibition, % at 25 µM | 47,000 tested, 3% active | AID 1645857
USP8 inh = blocks human USP8 ubiquitin-rhodamine cleavage; purified USP8, Ub-rhodamine cleavage fluorescence, 30 min; 47,000 tested, 4.2% active; AID 1645853; inhibition, % at 20 µM
USP17 block = inhibitors of human USP17 deubiquitinase; purified USP17, Ub-rhodamine cleavage fluorescence, 3 h; inhibition, % at 50 µM; 47,000 tested, 6.5% active; AID 1645855
OTUD3 inh = human OTUD3 deubiquitinase inhibition; Q5T2D3; purified OTUD3, Ub-rhodamine fluorescence, 2 h; inhibition, % at 25 µM; 47,000 tested, 0.7% active; AID 1645858
USP30 inh = inhibitors of human USP30 deubiquitinase; Q70CQ3; purified USP30, Ub-rhodamine cleavage fluorescence; inhibition, % at 25 µM; 47,000 tested, 5.3% active
* = called active by the depositor; x = no result given. Most compounds without a hit are left out; they make up all but 13% or so of the library. No stated cut-off is given here; in the data, active means inhibition above about 30%; inactive means the rest.

SMILES	USP10 block	USP28 block	USP8 inh	USP17 block	OTUD3 inh	USP30 inh
Cc1noc(-c2ccc(-n3cnc(C(=O)NCc4ccccc4)c3)nc2)n1	2	6	10	21	4	30*
CC(=O)N1CCCSc2ccc(S(=O)(=O)NCCCN3CCCC3)cc21	-2	-8	-9	-1	-10	-8
COCCn1ccc2c(OCC(=O)NCc3ccc4c(c3)OCO4)cccc2c1=O	0	8	-10	-3	-6	-10
O=C(Nc1nc2c(s1)CCCC2C(=O)NCc1ccncc1)c1ccc2c(c1)OCO2 (centres undefined)	-1	38*	-141	-15	-6	7
O=C1CC(c2ccc(C(F)(F)F)cc2)c2c(nc(-c3ccccc3)[nH]c2=O)N1 (centres undefined)	2	5	65*	6	5	14
COCCN1CCS(=O)(=O)c2c(Cl)c(F)nc(Oc3ccccc3F)c21	0	5	53*	49*	-2	-4
O=C(c1ccccc1)N1CC[C@H](c2nnc(-c3ccccc3F)o2)C1	0	3	24	14	14	25
COc1ccc(-c2noc(-c3ccc(N4CCC5(CC4)OCCO5)nn3)n2)cc1	1	-3	10	45*	-1	-66
CC(C)C(=O)N1CCC[C@@H]2NC(=O)c3ccccc3OCC/C=C/C[C@@H]21	3	-4	-1	-40	-1	0
C/C1=C/CC(O)/C=C/C(C)C(O)C(C)/C=C(\C)C(=O)c2c(O)c(C)cc3c2C(=O)C(Cl)=C(NC(=O)\C=C/C=C/C=C\C(C)C(O)CC1=O)C3=O (centres undefined)	-18	0	-90	74*	-20	-98
CC(C)C(=O)Nc1nc2ccc(CCC(=O)Nc3ccc(F)cc3F)cc2s1	6	4	-2	12	0	33*
COC(=O)c1sccc1NC(=O)COc1ccsc1C(=O)OC	1	7	5	51*	-3	22
O=C(Nc1cccc(-c2nc3ccccc3[nH]2)c1)c1cc2ccccc2oc1=O	4	-3	1	60*	1	37*
Cc1ccc(S(=O)(=O)NCc2nnc(SCc3ccc(C(C)(C)C)cc3)n2C)cc1	9	9	-10	12	8	21
Cc1nc(N2CCCC2)ncc1-c1cc(=O)[nH]c(N2CCc3ccccc3C2)n1	-1	0	6	78*	0	-28
O=C(CSc1nccn1C1CCCCC1)Nc1ccccc1	-1	8	2	0	10	20
COCCN1C(=O)C[C@@H]2[C@H]1CCN2C(=O)Nc1ccccc1	3	-1	-22	-3	4	-4
O=C(Nc1ccc(Cl)c(Cl)c1)c1cccc(N2CCCCS2(=O)=O)c1	1	34*	-2	3	-9	-5
COc1ccc2cc3n(c2c1)CC(C)(C(=O)NC1CCCC1)N(Cc1ccc(C)cc1)C3=O (centres undefined)	3	2	11	1	4	9
COc1cc(CN2CCN(Cc3c[nH]c4ccccc34)CC2)cc(OC)c1OC	-9	-33	-88	-32	-15	-26
Fc1ccc(CNc2n[nH]c(NCc3ccc(F)cc3)n2)cc1	1	5	9	24	4	18
COc1cc(OC)nc(C2CCN(C(=O)c3ccccc3NC(=O)c3cccc(C(F)(F)F)c3)CC2)n1	5	11	5	13	3	27
Cc1ccc(S(=O)(=O)Nc2ccc(C(=O)N3CCN(c4ccccn4)CC3)cc2)cc1	2	-1	-5	-13	-14	-8
O=C(c1nnn(-c2ccc(C(F)(F)F)cc2)n1)N1CCN(c2ccccc2O)CC1	12	9	11	8	8	9
O=c1ccc(-c2nc(-c3cnccn3)no2)cn1Cc1noc(-c2ccccc2)n1	-4	-15	0	-20	-10	-98
CN(C)C(=O)N1CCN(C(=O)c2ccccc2)CC2(CC(=O)N(C)C2)C1 (centres undefined)	3	-7	-9	0	-3	0
COc1ccc(-c2cnn3c2NC(=O)CC3C(=O)Nc2ccc3c(c2)OCO3)cc1 (centres undefined)	24	-6	25	2	-6	10
Fc1ccc(F)c(-c2nnc(-c3ccc(-n4ccnc4)nc3)o2)c1	-4	17	25	47*	6	25
